Measurements as given in PubChem BioAssay (NCI).
The panel holds about 83,000 compounds, 20% with a hit somewhere; the sample as a whole holds those more often.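 How to read the values: 0–100, growth inhibition (40 = 60% inhibited); 0, no net growth; -100 to 0, cell death (-40 = 40% of starting cells died; -100 = all dead).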

Tests used:
Test in all cases: NCI-60 one-dose screen, 48 h (100 = growth as untreated, 0 = no growth, -100 = all killed)
Conditions in all cases: 10 µM unless noted; active = growth percent below 10; inactive = the rest
SR leukemia = system: SR leukemia
RPMI-8226 leukemia = system: RPMI-8226 leukemia
OVCAR-8 ovarian = system: OVCAR-8 ovarian
OVCAR-5 ovarian = system: OVCAR-5 ovarian
OVCAR-4 ovarian = system: OVCAR-4 ovarian
SK-OV-3 ovarian = system: SK-OV-3 ovarian
IGROV1 ovarian = system: IGROV1 ovarian
OVCAR-3 ovarian = system: OVCAR-3 ovarian
HS 578T breast = system: HS 578T breast
NCI/ADR-RES ovarian = system: NCI/ADR-RES ovarian
T-47D breast = system: T-47D breast
BT-549 breast = system: BT-549 breast
MDA-MB-435 melanoma = system: MDA-MB-435 melanoma
SW-620 colon = system: SW-620 colon
HCT-116 colon = system: HCT-116 colon
HCC-2998 colon = system: HCC-2998 colon
KM12 colon = system: KM12 colon
MCF7 breast = system: MCF7 breast

Measured: growth

COC(=O)c1cc(C(=O)OC)cc([N+](=O)[O-])c1
inactive: SR leukemia 74.7% | RPMI-8226 leukemia 93.8% | OVCAR-8 ovarian 93.5% | OVCAR-5 ovarian 106% | OVCAR-4 ovarian 106% | SK-OV-3 ovarian 98.5% | IGROV1 ovarian 118% | OVCAR-3 ovarian 120% | HS 578T breast 103% | NCI/ADR-RES ovarian 115% | T-47D breast 111% | BT-549 breast 91.6% | MDA-MB-435 melanoma 115% | SW-620 colon 102% | HCT-116 colon 95.3% | HCC-2998 colon 99.2% | KM12 colon 112%

NC(=O)Cc1nc(O)cc(=O)[nH]1
inactive: SR leukemia 93.5% | RPMI-8226 leukemia 85.2% | OVCAR-8 ovarian 93.8% | OVCAR-5 ovarian 109% | OVCAR-4 ovarian 113% | SK-OV-3 ovarian 89.7% | IGROV1 ovarian 109% | OVCAR-3 ovarian 109% | HS 578T breast 91.9% | NCI/ADR-RES ovarian 115% | T-47D breast 88.5% | BT-549 breast 109% | MDA-MB-435 melanoma 106% | MCF7 breast 95.5% | HCT-116 colon 110% | HCC-2998 colon 100% | KM12 colon 106%

COc1ccc2oc3c(ccc[n+]3C)c(=O)c2c1
inactive: SR leukemia 119% | RPMI-8226 leukemia 104% | OVCAR-8 ovarian 96.5% | OVCAR-5 ovarian 98.9% | OVCAR-4 ovarian 108% | SK-OV-3 ovarian 99.7% | IGROV1 ovarian 108% | OVCAR-3 ovarian 109% | HS 578T breast 99.8% | NCI/ADR-RES ovarian 108% | T-47D breast 85.9% | BT-549 breast 103% | MDA-MB-435 melanoma 105% | SW-620 colon 105% | HCT-116 colon 101% | HCC-2998 colon 117% | KM12 colon 108%

O=C(O)c1ccc2c3ccc(C(=O)O)c4c(C(=O)O)ccc(c5ccc(C(=O)O)c1c25)c43
inactive: SR leukemia 104% | RPMI-8226 leukemia 135% | OVCAR-8 ovarian 98% | OVCAR-5 ovarian 84.2% | OVCAR-4 ovarian 103% | SK-OV-3 ovarian 107% | IGROV1 ovarian 42.4% | OVCAR-3 ovarian 101% | HS 578T breast 107% | NCI/ADR-RES ovarian 114% | T-47D breast 97.2% | BT-549 breast 64.8% | MDA-MB-435 melanoma 101% | SW-620 colon 97.5% | HCT-116 colon 90.1% | HCC-2998 colon 76.9% | KM12 colon 100%

CCOC(=N)c1ccc(C(=N)OCC)cc1
inactive: SR leukemia 91.7% | RPMI-8226 leukemia 109% | OVCAR-8 ovarian 105% | OVCAR-5 ovarian 105% | OVCAR-4 ovarian 106% | SK-OV-3 ovarian 93.2% | IGROV1 ovarian 111% | OVCAR-3 ovarian 124% | HS 578T breast 96.8% | NCI/ADR-RES ovarian 104% | T-47D breast 84% | BT-549 breast 98.2% | MDA-MB-435 melanoma 114% | MCF7 breast 92.3% | HCC-2998 colon 109% | KM12 colon 105%

CC(=O)c1cccc(OC(=O)c2ccccc2)c1
inactive: SR leukemia 65.6% | RPMI-8226 leukemia 100% | OVCAR-8 ovarian 99% | OVCAR-5 ovarian 104% | OVCAR-4 ovarian 92.7% | SK-OV-3 ovarian 97.6% | IGROV1 ovarian 114% | OVCAR-3 ovarian 124% | HS 578T breast 105% | NCI/ADR-RES ovarian 96% | T-47D breast 102% | BT-549 breast 120% | MDA-MB-435 melanoma 117% | MCF7 breast 85.2% | HCT-116 colon 90.1% | HCC-2998 colon 101% | KM12 colon 110%

CC1NC(C)c2ccc3ccccc3c2O1 (stereo not given)
inactive: SR leukemia 96.8% | RPMI-8226 leukemia 97.3% | OVCAR-8 ovarian 104% | OVCAR-5 ovarian 108% | OVCAR-4 ovarian 111% | SK-OV-3 ovarian 106% | IGROV1 ovarian 115% | OVCAR-3 ovarian 106% | HS 578T breast 108% | NCI/ADR-RES ovarian 105% | T-47D breast 108% | BT-549 breast 107% | MDA-MB-435 melanoma 111% | SW-620 colon 111% | HCT-116 colon 102% | HCC-2998 colon 110% | KM12 colon 111%

ON=C(C1CCCCC1)C1CCCCC1
inactive: SR leukemia 97.2% | RPMI-8226 leukemia 105% | OVCAR-8 ovarian 107% | OVCAR-5 ovarian 89.5% | OVCAR-4 ovarian 107% | SK-OV-3 ovarian 106% | IGROV1 ovarian 102% | OVCAR-3 ovarian 105% | HS 578T breast 101% | NCI/ADR-RES ovarian 103% | T-47D breast 87.3% | BT-549 breast 108% | MDA-MB-435 melanoma 103% | SW-620 colon 102% | HCT-116 colon 100% | HCC-2998 colon 109% | KM12 colon 95.5%
